HT1080 IDH1KD tx – HT-1080 IDH1 knockdown cell toxicity (counter line); Potency, µM (titrated, usually from 46.1 µM), for inactives: at the top dose activity, negative = toxicity, actives largely listed as cytotoxic; 360,000 compounds, 2% hits; AID 686971; HT-1080 IDH1 knockdown viability, ATP luminescence, 48 h;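 further: potency means the concentration at half of the fitted maximal effect; 0% = DMSO wells and -100% = cell-free medium wells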
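HT-1080-IDH1KD cells (IDH1 knocked down), 750/well in RPMI with 5% FBS, treated with compound 48 h at 37 degrees C. Viability by CellTiter-Glo luminescence, normalised to DMSO and no-cell wells; concentration-response curves classed.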
IL-1B inflam inh – inflammasome signaling inhibition, IL-1 beta readout | THP-1 LPS/ATP IL-1B secretion, AlphaLISA, 16 h; active compounds read low | activity change, % at 57.5 µM | 360,000 compounds, 4.7% hits | AID 743279; in the data active means activity change below about -50%; inconclusive means mostly about -30% to -49%
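Secreted IL-1B measured by AlphaLISA bead assay after 16 h compound exposure of THP-1 cells; compounds (final up to 57.5 uM) added 1 h before LPS (250 ng/mL) and ATP (1.25 mM) stimulation; lower signal means less secretion.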
TDP1 cell CPT – DT40-hTDP1 cell growth loss with CPT; 420,000 compounds, 12% hits; Potency, µM (top dose mostly 46.2 µM), inactives show top-dose activity change, negative = growth inhibition, hits mostly inhibitors; AID 686979; chicken DT40 Tdp1-/-;hTDP1 cells + 20 nM CPT, ATP luminescence, 48 h; further: potency means the concentration at half of the fitted maximal effect; nearly all actives have a fitted effect of over 55% in size
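Chicken DT40 Tdp1-/- cells stably complemented with human TDP1 were seeded at 400 cells/well in medium containing 20 nM camptothecin, exposed to pin-transferred compounds, and grown at 37 °C for at least 48 hr. Viability was read as ATP luminescence.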
HT1080NT lethal – kills 2HG-producing HT-1080-NT fibrosarcoma cells. HT-1080-NT fibrosarcoma viability, CellTiter-Glo ATP luminescence, 48 h. Potency, µM (highest dose often 46.1 µM), for the others: at the top dose activity, negative = less viability, actives largely listed as cytotoxic. 360,000 compounds, 1.6% hits. AID 686970;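 further: NT is the 2HG producing partner of a matched IDH1 knockdown line; potency means the concentration at half of the fitted maximal effect; 0% = DMSO-treated cells and -100% = media-only wells without cells; nearly all actives have a fitted effect of over 55% in size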
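Toxicity toward the 2HG-producing NT line was scored as %Activity, normalised to DMSO and no-cell wells, from CellTiter-Glo luminescence after 48 hours' treatment.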
TDP1 cell noCPT – qHTS for Inhibitors of human tyrosyl-DNA phosphodiesterase 1 (TDP1): qHTS in cells in absence of CPT | DT40 Tdp1-/- hTDP1 cells, no CPT, ATP luminescence, 48 h | 420,000 compounds, 15% hits | Potency, µM (top dose mostly 46.2 µM), for inactives: at the highest dose activity change, negative = growth inhibition, most hits filed as inhibitors; further: potency means the concentration at half of the fitted maximal effect; nearly all actives have a fitted effect of over 55% in size
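Camptothecin absent (DMSO only). Human TDP1-complemented DT40 knockout cells, 400 cells/well, 37 °C for minimum 48 hr; ATP measured via CellTiter-Glo, 30 min dark incubation, luminescence.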
* hit, by the source's call; ? = inconclusive; . = no result given; [ ] = another dose, or the depositor's remark. An excerpt weighted towards active compounds, which were near 19% of everything screened. Unless noted, the call rests on the fitted dose curve; in most records, active means well fitted curve in the direction sought with a large enough effect; inconclusive means small, poorly fitted or top-dose-only effect, or another doubt; inactive means no such curve, though single readings can be large; an effect the other way counts as inactive or inconclusive. Unless noted, on the % scale 0 is the no-effect control and ±100 the full control effect.

SMILES	HT1080 IDH1KD tx	IL-1B inflam inh	TDP1 cell CPT	HT1080NT lethal	TDP1 cell noCPT
O=C(CCNS(=O)(=O)c1cccc2nonc12)N1CCN(c2cccc(Cl)c2)CC1	-8%	-12	?	-11%	12µM*
CCCNS(=O)(=O)c1ccc(OCC(=O)NCc2ccc3c(c2)OCO3)cc1	-8%	7	3%	-9%	-21%
CN(C)S(=O)(=O)c1cccc(NC(=O)c2ccc3nccnc3c2)c1	-7%	27	13µM*	-7%	23µM*
CCOc1ccc(/C=N/NC(=O)c2ccccc2Cl)cc1CN1CC2CC(C1)c1cccc(=O)n1C2 (stereo not given)	-19%	-4	?	-28%	?
COc1ccccc1-n1c(SCC(=O)NC2CCCC2)nc2cccnc21	6%	1	-28%	8%	-15%
Cc1ccc(-c2cnc(C3CC3)o2)cc1S(=O)(=O)Nc1ccccc1	?	29	4.6µM*	-26%	4.6µM*
O=C(C[C@@H]1C[C@@H]2c3cc(NS(=O)(=O)c4ccc(F)cc4)ccc3O[C@@H]2[C@@H](CO)O1)NC1CCCCC1	-3%	-11	?	-10%	18µM*
CCOc1cc(C(=S)N2CCCCC2)ccc1OS(=O)(=O)c1ccc(Cl)cc1	-6%	-8	16µM*	-25%	23µM*
O=C(NCc1ccccc1)c1ccc(Cl)cc1	5%	7	3%	12%	3%
Cc1cc(C)c2c(N)c(C(=O)N3CCCCCC3)sc2n1	2%	-17	15µM*	8%	-24%
CC(=O)Nc1ccccc1-c1nc(CNC(=O)c2ccc(-c3ccccc3F)cc2)c(C)o1	.	.	11%	.	-7%
Nc1nc2nc(-c3cccs3)cc(C(F)(F)F)n2n1	15%	-8	13%	13%	5%
COCCN1C(=O)CN(S(C)(=O)=O)CC1(C)C(=O)Nc1ccc2c(c1)OCCO2 (stereo not given)	17%	-2	7%	-2%	10%
Cc1nn(C)c(C)c1CNC(=O)c1nn2c(c1Cl)NC(c1cccs1)CC2C(F)(F)F (stereo not given)	?	15	16µM*	?	9.2µM*
Cc1[nH]c2ccccc2c1/C=C(\C#N)C(=O)NC1CC1	-1%	-26	-18%	-2%	-4%
Cc1cc(C)c(C(O)c2ncc(-c3ccccc3F)[nH]2)c(C)c1 (stereo not given)	?	-20	15µM*	?	?
CC1=C(C(=O)N(C)C)CC(CC(=O)NC(c2ccccc2)c2ccccc2)C(=O)N1Cc1ccc(C(C)(C)C)cc1 (stereo not given)	-24%	-6	?	?	23µM*
Cc1cc2ncn(/N=C/c3ccc([N+](=O)[O-])s3)c2cc1C	-6%	0	?	-2%	8.2µM*
c1ccc(-c2nnc3sc(-c4csc5c4CCCC5)nn23)cc1	-5%	-17	21µM*	-5%	?
Cc1ccc(C(=O)NNC(=O)CSc2nnc(-c3ccncc3)n2C)cc1	2%	-17	-3%	6%	0%
C=CCOC(=O)C1=C(C)NC(=O)NC1c1cn(-c2ccccc2)nc1-c1cccs1 (stereo not given)	10µM*	-20	?	?	?
O=C1C=C(c2ccc(OC(F)(F)F)cc2)C[C@@H](c2ccc(F)cc2)C1	0%	-30	?	-2%	?
COC(=O)[C@@]12C[C@@H](CC(=O)NCc3ccccc3)C(=O)N(Cc3ccco3)C1=CCC(C)(C)C2	-7%	-16	18µM*	1%	?
N#Cc1ccsc1NC(=O)CN1CCN(S(=O)(=O)c2ccc3ccccc3c2)CC1	0%	19	?	1%	16µM*
c1cncc(-c2nc3ccccn3c2Nc2ccc3c(c2)OCCO3)c1	-5%	-24	?	3%	12µM*
SMILES	HT1080 IDH1KD tx	IL-1B inflam inh	TDP1 cell CPT	HT1080NT lethal	TDP1 cell noCPT
COc1ccc(/C=C/C(=O)OCC(=O)NCCc2ccccc2)c(OC)c1	11%	5	?	5%	21µM*
CCCCCC(CC(=O)O)C(=O)O (stereo not given)	.	.	-6%	.	1%
CCOC(=O)C1=CCN(S(=O)(=O)c2ccccc2Br)C1c1ccc(C)cc1 (stereo not given)	?	0	-4%	?	?
CCOC(=O)c1c(-c2ccc(OC)cc2)csc1/N=C/C1C(=O)CCCC1=O	18µM*	-18	-22%	?	?
Cc1ccc(Cl)cc1NC(=O)C(=O)N/N=C/c1ccc2c(c1)OCO2	15%	?	9%	?	7%
CC(=O)N1CCc2cc(S(=O)(=O)NCCC(=O)N3CCN(Cc4ccccc4)CC3)ccc21	-5%	19	?	-24%	21µM*
O=C(CSc1ccc2nnc(-c3ccc(F)cc3)n2n1)N1CCOCC1	-2%	-7	-11%	-3%	-7%
CC(C)c1nc(SCC(=O)Nc2cccc(C(F)(F)F)c2)c2c(=O)n(C)c(=O)n(C)c2n1	2%	0	4.6µM*	13%	3.7µM*
Cc1[nH]n(-c2ccccc2)c(=O)c1/C=N/O	?	14	-20%	?	-19%
O=C(NC(c1ccccc1)c1cnccn1)C1CCN(CCCOc2ccccc2)CC1 (stereo not given)	15%	-10	-1%	0%	-26%
C=Cc1ccccc1	.	.	-3%	.	4%
COc1ccc(Cn2c(SCc3ccc(C(=O)NC4CCCC4)cc3)nc3cccnc32)cc1	.	.	?	.	18µM*
CS(=O)(=O)N1CCN(c2ccc(C(=O)N3CCOCC3)cc2[N+](=O)[O-])CC1	-14%	-1	-5%	-6%	-19%
Cc1cc(NC(=O)CC2CCCC2)ccc1Br	-7%	-20	-4%	-19%	-21%
COc1ccc(-n2c(=O)c3c(c4cc(OC)ccc4n3C)n(Cc3ccc(F)cc3Cl)c2=O)cc1	.	.	-13%	.	?
COc1ccc(NC(=O)c2cccc(F)c2)cc1Cl	1%	-23	-5%	1%	-10%
COc1ccc(C2NC(=O)c3ccccc3O2)cc1 (stereo not given)	10%	-15	-10%	6%	-7%
CCOC(=O)N1CCC(NC(=O)C2CCN(c3nc(-c4ccc(OC)cc4)no3)CC2)CC1	-4%	11	?	7%	4.1µM*
Cc1ccc(CN2CC(C(=O)NC3CCCC(C)C3C)CC2=O)cc1 (stereo not given)	-4%	-17	18µM*	-4%[9.24 µM]	?
CCN(CC)Cc1c(NC(=O)c2ccc(OC)cc2)sc2c1CCCC2	.	.	18µM*	.	?
COCC(C)NC(=O)NC1(C(F)(F)F)Oc2ccc(Cl)cc2O1 (stereo not given)	?	58	13µM*	-21%	13µM*
CCN1CCN(c2ccc(NC(=O)c3cccnc3)cc2Cl)CC1	10%	6	-8%	11%	-23%

Assay outcomes deposited in PubChem by National Center for Advancing Translational Sciences (NCATS).
